{"source": "PubChem BioAssay", "note": "Where “and” joins values, the source holds several entries; their conditions need not be identical. Identical values can stand only once. Calls of active or inactive are those of the source.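 How the source made its calls, unless noted: active means response below a set limit, under 55% cells CD8-positive and vesicle-bound, and CD8 cells' 90th-percentile brightness under 279; inactive means the rest.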"}
{"tested_on": "not listed separately", "assay": "reduced mouse 2C T cell binding to pMHC/ICAM-1 vesicles – MLPCN validation set, flow cytometry, LFA-1/ICAM-1 modulator project, pilot screen (AID 2523);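 on vesicle binding response: mean PE anti-B7-1 fluorescence of CD8+ cells relative to row control; 100% = QL9-loaded vesicles with DMSO vehicle in the same plate row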", "settings": "2C mouse CD8+ T cells, at 7 µM, stronger effect = lower value; double positive events: measured here: CD8+/vesicle+ event percentage"}
{"compound": "O=C(Cc1ccccc1[N+](=O)[O-])NCc1ccncc1", "vesicle binding response": "243% (inactive)", "double positive events": "63.2%"}
{"compound": "Cn1nc(-c2ccc(Cl)cc2)nc2c(=O)n(C)c(=O)nc1-2", "double positive events": "62.1%", "vesicle binding response": "215% (inactive)"}
{"compound": "O=C(O)CCCCCNC(=O)Nc1ccc2c(c1)OCCO2", "vesicle binding response": "207% (inactive)", "double positive events": "49.7%"}
{"compound": "COc1ccc(S(N)(=O)=O)cc1C(N)=O", "vesicle binding response": "195% (inactive)", "double positive events": "62%"}
{"compound": "Cc1occc(=O)c1O", "vesicle binding response": "198% (inactive)", "double positive events": "65.3%"}
{"compound": "C[C@]12CCC3C(CC=C4C[C@@H](O)CC[C@@]43C)C1CCC2[C@]1(C)CCC(=O)O1", "note": "(some centres not stated)", "vesicle binding response": "164% (inactive)", "double positive events": "57%"}
{"compound": "CC(=O)N(CCC1(c2ccc(C)cc2)CCOC(C(C)C)C1)Cc1ccco1", "note": "(configuration not stated)", "vesicle binding response": "74.9% (active)", "double positive events": "46.3%"}
{"compound": "O=C(CCc1ccccc1)Nc1ccccc1C(F)(F)F", "double positive events": "64.1%", "vesicle binding response": "240% (inactive)"}
{"compound": "CN(C)C(=O)Oc1cccc([N+](C)(C)C)c1", "vesicle binding response": "158% (inactive) and 4880% (inactive)", "double positive events": "55.5% and 63.8%"}
{"compound": "CCOc1ccc(C(NC(C)=O)c2ccc(OC)c(OC)c2)cc1", "note": "(configuration not stated)", "double positive events": "58.9%", "vesicle binding response": "28% (inactive)"}
{"compound": "COc1ccccc1N=CC1=C(O)CC(c2ccccc2)CC1=O", "note": "(configuration not stated)", "double positive events": "64.4%", "vesicle binding response": "153% (inactive)"}
{"compound": "O=C1CC(c2ccc(O)cc2)Oc2cc(O)cc(O)c21", "note": "(configuration not stated)", "vesicle binding response": "238% (inactive)", "double positive events": "61.7%"}
{"compound": "O=C(NCCO)c1ccc(Cl)c(Cl)c1", "double positive events": "59.4%", "vesicle binding response": "97% (inactive)"}
{"compound": "N/C(Cc1ccc(Cl)cc1Cl)=N\\OC(=O)c1ccc(Br)o1", "vesicle binding response": "224% (inactive)", "double positive events": "52.1%"}
{"compound": "CC1=NN(C(=O)c2ccc(Br)cc2)C(O)(c2ccccc2)C1", "note": "(configuration not stated)", "double positive events": "64.3%", "vesicle binding response": "165% (inactive)"}
{"compound": "Clc1cc(-c2ccc(/C=N/n3cnnc3)o2)ccc1Br", "vesicle binding response": "130% (inactive)", "double positive events": "56.6%"}
{"compound": "O=c1oc2c(CN3CCCCC3)c(O)ccc2c2c1CCCCC2", "vesicle binding response": "136% (inactive)", "double positive events": "59.1%"}
{"compound": "Cc1ccc(-c2nnc(-c3ccc4c(c3)OCO4)o2)cc1", "vesicle binding response": "165% (inactive)", "double positive events": "57.9%"}
{"compound": "CC1(C)CC(=O)c2cn3c(nc2C1)nc1ccccc13", "vesicle binding response": "104% (inactive)", "double positive events": "55.9%"}
{"compound": "COc1ccc(C(=O)N2c3cc4c(cc3C(C)=CC2(C)C)OCO4)cc1", "vesicle binding response": "40.1% (inactive)", "double positive events": "56.6%"}
{"compound": "CCc1oc2ccccc2c1C(=O)c1cc(Br)c(O)c(Br)c1", "double positive events": "65.3%", "vesicle binding response": "165% (inactive)"}
{"compound": "Cc1oc2cc(O)cc(O)c2c(=O)c1-c1ccc2c(c1)OCCCO2", "double positive events": "60.8%", "vesicle binding response": "195% (inactive)"}
{"compound": "CCCC(=O)Nc1ncnc2c1ncn2[C@@H]1O[C@@H]2COP(=O)(O)O[C@H]2[C@H]1OC(=O)CCC", "double positive events": "61%", "vesicle binding response": "131% (inactive)"}
{"compound": "O=C(Cc1ccccc1)NCC(=O)OCC(=O)c1ccccc1Cl", "double positive events": "76.4%", "vesicle binding response": "296% (inactive)"}
{"compound": "CC/C(=C(\\c1ccc(O)cc1)c1ccc(OCCN(C)C)cc1)c1ccccc1", "double positive events": "62.9%", "vesicle binding response": "157% (inactive)"}
{"compound": "CC(C)(C)C(=O)Nc1cccc(OC(F)(F)C(F)Cl)c1", "note": "(configuration not stated)", "vesicle binding response": "212% (inactive)", "double positive events": "66.2%"}
{"compound": "Cc1ccc(/C(=C\\CN2CCCC2)c2ccccn2)cc1", "vesicle binding response": "146% (inactive)", "double positive events": "57.7%"}
{"compound": "CC(C)(C)c1ccc(/C=C/C(=O)N2CCCCC2)cc1", "double positive events": "59.2%", "vesicle binding response": "150% (inactive)"}
{"compound": "Cn1c(=O)[nH]c(=O)c2c1nc(NCc1ccco1)n2CCCc1ccccc1", "vesicle binding response": "36.6% (inactive)", "double positive events": "62.6%"}
{"compound": "CN(C)CCOC(=O)C(c1ccccc1)C1(O)CCCC1", "note": "(configuration not stated)", "double positive events": "65.7%", "vesicle binding response": "249% (inactive)"}
{"compound": "COc1ccccc1C(=O)Oc1ccc2c(c1)O/C(=C\\c1ccncc1)C2=O", "double positive events": "63.9%", "vesicle binding response": "274% (inactive)"}
{"compound": "CC(=O)CCCCn1c(=O)c2c(ncn2C)n(C)c1=O", "vesicle binding response": "162% (inactive)", "double positive events": "57.8%"}
{"compound": "CS(=O)c1ccccc1O", "note": "(configuration not stated)", "vesicle binding response": "144% (inactive)", "double positive events": "67.1%"}
{"compound": "COc1cccc(OCc2nnc(-c3cccs3)o2)c1", "vesicle binding response": "248% (inactive)", "double positive events": "60.1%"}
{"compound": "CCOC(=O)C(=O)N1CCN(c2ccccc2OC)CC1", "vesicle binding response": "175% (inactive)", "double positive events": "64.7%"}
{"compound": "COc1ccc(CCN2C(=O)CSC2c2ccc(OC)c(OC)c2)cc1OC", "note": "(configuration not stated)", "vesicle binding response": "184% (inactive)", "double positive events": "63.2%"}
{"compound": "CCCCCCCC(=O)OCC(O)CO", "note": "(configuration not stated)", "double positive events": "60.6%", "vesicle binding response": "45.8% (inactive)"}
{"compound": "CN1CCN(C2=Nc3ccccc3Oc3ccc(Cl)cc32)CC1", "double positive events": "61.6%", "vesicle binding response": "223% (inactive)"}
{"compound": "Cc1ccc(CN2CCN(CCCc3ccccc3)CC2CCO)cc1", "note": "(configuration not stated)", "vesicle binding response": "219% (inactive)", "double positive events": "62.7%"}
{"biological_target": "Integrin beta-1 (Homo sapiens) + Integrin alpha-4 (Homo sapiens) (UniProt P13612+P05556)", "sequence (P05556 whole entry, looked up)": "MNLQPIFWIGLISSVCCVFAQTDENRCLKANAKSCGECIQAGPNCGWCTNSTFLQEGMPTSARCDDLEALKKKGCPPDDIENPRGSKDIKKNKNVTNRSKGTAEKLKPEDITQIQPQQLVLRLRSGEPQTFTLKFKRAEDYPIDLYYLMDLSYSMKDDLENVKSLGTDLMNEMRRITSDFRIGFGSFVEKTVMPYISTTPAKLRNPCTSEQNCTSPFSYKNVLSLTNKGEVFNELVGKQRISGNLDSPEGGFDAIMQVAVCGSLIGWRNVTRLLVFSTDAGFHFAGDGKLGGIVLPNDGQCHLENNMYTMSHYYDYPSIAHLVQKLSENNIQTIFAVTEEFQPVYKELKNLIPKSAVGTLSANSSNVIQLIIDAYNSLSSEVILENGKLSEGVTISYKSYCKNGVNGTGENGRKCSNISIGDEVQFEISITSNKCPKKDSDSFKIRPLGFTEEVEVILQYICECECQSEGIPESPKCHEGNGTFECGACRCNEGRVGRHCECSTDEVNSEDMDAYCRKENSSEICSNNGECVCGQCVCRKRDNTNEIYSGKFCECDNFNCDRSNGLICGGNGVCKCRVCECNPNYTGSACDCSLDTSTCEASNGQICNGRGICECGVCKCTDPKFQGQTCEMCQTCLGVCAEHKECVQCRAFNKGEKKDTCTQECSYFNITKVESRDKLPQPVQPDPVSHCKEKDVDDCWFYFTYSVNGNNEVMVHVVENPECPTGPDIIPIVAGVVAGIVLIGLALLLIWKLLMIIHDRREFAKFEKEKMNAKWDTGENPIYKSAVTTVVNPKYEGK", "sequence (P13612 whole entry, looked up)": "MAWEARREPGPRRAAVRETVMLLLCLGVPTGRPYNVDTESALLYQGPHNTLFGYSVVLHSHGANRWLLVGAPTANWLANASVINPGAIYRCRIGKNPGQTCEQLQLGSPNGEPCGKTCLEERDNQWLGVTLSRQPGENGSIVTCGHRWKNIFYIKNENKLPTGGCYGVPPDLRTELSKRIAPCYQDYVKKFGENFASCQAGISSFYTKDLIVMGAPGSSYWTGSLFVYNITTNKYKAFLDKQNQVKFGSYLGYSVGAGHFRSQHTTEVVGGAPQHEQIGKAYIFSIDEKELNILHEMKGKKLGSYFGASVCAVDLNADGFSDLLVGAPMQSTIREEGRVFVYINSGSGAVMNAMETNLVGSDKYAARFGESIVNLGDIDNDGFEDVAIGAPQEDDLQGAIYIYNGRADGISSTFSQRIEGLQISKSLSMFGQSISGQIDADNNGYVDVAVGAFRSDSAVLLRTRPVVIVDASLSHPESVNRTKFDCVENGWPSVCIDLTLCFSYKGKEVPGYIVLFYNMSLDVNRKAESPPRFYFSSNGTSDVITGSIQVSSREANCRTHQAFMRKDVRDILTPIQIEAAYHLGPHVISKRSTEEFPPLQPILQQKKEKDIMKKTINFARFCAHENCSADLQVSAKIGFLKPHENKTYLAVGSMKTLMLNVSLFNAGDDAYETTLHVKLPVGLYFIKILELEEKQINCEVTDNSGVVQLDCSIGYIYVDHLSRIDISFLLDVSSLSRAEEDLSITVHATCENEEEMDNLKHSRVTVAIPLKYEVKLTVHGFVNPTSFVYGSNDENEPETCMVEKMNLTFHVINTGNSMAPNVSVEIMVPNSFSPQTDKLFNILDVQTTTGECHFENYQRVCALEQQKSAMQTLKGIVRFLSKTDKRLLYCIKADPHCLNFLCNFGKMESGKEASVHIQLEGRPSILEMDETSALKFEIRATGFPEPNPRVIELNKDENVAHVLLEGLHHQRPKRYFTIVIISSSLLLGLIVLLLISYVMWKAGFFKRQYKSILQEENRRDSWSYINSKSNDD", "assay": "alpha4beta1 integrin LIBS antibody binding reduction – U937 cells, HUTS-21 mAb, flow cytometry, validation set, VLA-4 allosteric modulator project, pilot screen (AID 2674;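 active means inhibition above 50%, about 3 SD of the validation set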;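 further: antibody binding induced by the VLA-4 ligand LDV present at three times its Kd; 0% = LDV ligand with antibody and no compound and 100% = antibody without LDV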)", "settings": "HUTS-21 LIBS mAb binding, at 6.7 µM, stronger effect = higher value, binding induced by LDV ligand"}
{"compound": "O=C(Cc1ccccc1[N+](=O)[O-])NCc1ccncc1", "inhibition": "6.4% (inactive)"}
{"compound": "Cn1nc(-c2ccc(Cl)cc2)nc2c(=O)n(C)c(=O)nc1-2", "inhibition": "-12.2% (inactive)"}
{"compound": "O=C(O)CCCCCNC(=O)Nc1ccc2c(c1)OCCO2", "inhibition": "-12% (inactive)"}
{"compound": "COc1ccc(S(N)(=O)=O)cc1C(N)=O", "inhibition": "-0.45% (inactive)"}
{"compound": "Cc1occc(=O)c1O", "inhibition": "-5.18% (inactive)"}
{"compound": "C[C@]12CCC3C(CC=C4C[C@@H](O)CC[C@@]43C)C1CCC2[C@]1(C)CCC(=O)O1", "note": "(some centres not stated)", "inhibition": "0.94% (inactive)"}
{"compound": "CC(=O)N(CCC1(c2ccc(C)cc2)CCOC(C(C)C)C1)Cc1ccco1", "note": "(configuration not stated)", "inhibition": "-16.8% (inactive)"}
{"compound": "O=C(CCc1ccccc1)Nc1ccccc1C(F)(F)F", "inhibition": "2.66% (inactive)"}
{"compound": "CN(C)C(=O)Oc1cccc([N+](C)(C)C)c1", "inhibition": "-2.82% (inactive) and 3.67% (inactive)"}
{"compound": "CCOc1ccc(C(NC(C)=O)c2ccc(OC)c(OC)c2)cc1", "note": "(configuration not stated)", "inhibition": "-20.4% (inactive)"}
{"compound": "COc1ccccc1N=CC1=C(O)CC(c2ccccc2)CC1=O", "note": "(configuration not stated)", "inhibition": "-36.2% (inactive)"}
{"compound": "O=C1CC(c2ccc(O)cc2)Oc2cc(O)cc(O)c21", "note": "(configuration not stated)", "inhibition": "-31.6% (inactive)"}
{"compound": "O=C(NCCO)c1ccc(Cl)c(Cl)c1", "inhibition": "-11.8% (inactive)"}
{"compound": "N/C(Cc1ccc(Cl)cc1Cl)=N\\OC(=O)c1ccc(Br)o1", "inhibition": "-11.3% (inactive)"}
{"compound": "CC1=NN(C(=O)c2ccc(Br)cc2)C(O)(c2ccccc2)C1", "note": "(configuration not stated)", "inhibition": "13.7% (inactive)"}
{"compound": "Clc1cc(-c2ccc(/C=N/n3cnnc3)o2)ccc1Br", "inhibition": "-3.77% (inactive)"}
{"compound": "O=c1oc2c(CN3CCCCC3)c(O)ccc2c2c1CCCCC2", "inhibition": "6.95% (inactive)"}
{"compound": "Cc1ccc(-c2nnc(-c3ccc4c(c3)OCO4)o2)cc1", "inhibition": "-2.82% (inactive)"}
{"compound": "CC1(C)CC(=O)c2cn3c(nc2C1)nc1ccccc13", "inhibition": "9.63% (inactive)"}
{"compound": "COc1ccc(C(=O)N2c3cc4c(cc3C(C)=CC2(C)C)OCO4)cc1", "inhibition": "-2.53% (inactive)"}
{"compound": "CCc1oc2ccccc2c1C(=O)c1cc(Br)c(O)c(Br)c1", "inhibition": "7.43% (inactive)"}
{"compound": "Cc1oc2cc(O)cc(O)c2c(=O)c1-c1ccc2c(c1)OCCCO2", "inhibition": "14.6% (inactive)"}
{"compound": "CCCC(=O)Nc1ncnc2c1ncn2[C@@H]1O[C@@H]2COP(=O)(O)O[C@H]2[C@H]1OC(=O)CCC", "inhibition": "4.52% (inactive)"}
{"compound": "O=C(Cc1ccccc1)NCC(=O)OCC(=O)c1ccccc1Cl", "inhibition": "-2.27% (inactive)"}
{"compound": "CC/C(=C(\\c1ccc(O)cc1)c1ccc(OCCN(C)C)cc1)c1ccccc1", "inhibition": "15% (inactive)"}
{"compound": "CC(C)(C)C(=O)Nc1cccc(OC(F)(F)C(F)Cl)c1", "note": "(configuration not stated)", "inhibition": "25.3% (inactive)"}
{"compound": "Cc1ccc(/C(=C\\CN2CCCC2)c2ccccn2)cc1", "inhibition": "12.3% (inactive)"}
{"compound": "CC(C)(C)c1ccc(/C=C/C(=O)N2CCCCC2)cc1", "inhibition": "10.5% (inactive)"}
{"compound": "Cn1c(=O)[nH]c(=O)c2c1nc(NCc1ccco1)n2CCCc1ccccc1", "inhibition": "-2.53% (inactive)"}
{"compound": "CN(C)CCOC(=O)C(c1ccccc1)C1(O)CCCC1", "note": "(configuration not stated)", "inhibition": "13.2% (inactive)"}
{"compound": "COc1ccccc1C(=O)Oc1ccc2c(c1)O/C(=C\\c1ccncc1)C2=O", "inhibition": "-58.2% (inactive)"}
{"compound": "CC(=O)CCCCn1c(=O)c2c(ncn2C)n(C)c1=O", "inhibition": "12% (inactive)"}
{"compound": "CS(=O)c1ccccc1O", "note": "(configuration not stated)", "inhibition": "8.28% (inactive)"}
{"compound": "COc1cccc(OCc2nnc(-c3cccs3)o2)c1", "inhibition": "5.69% (inactive)"}
{"compound": "CCOC(=O)C(=O)N1CCN(c2ccccc2OC)CC1", "inhibition": "-9.13% (inactive)"}
{"compound": "COc1ccc(CCN2C(=O)CSC2c2ccc(OC)c(OC)c2)cc1OC", "note": "(configuration not stated)", "inhibition": "9.13% (inactive)"}
{"compound": "CCCCCCCC(=O)OCC(O)CO", "note": "(configuration not stated)", "inhibition": "0.58% (inactive)"}
{"compound": "CN1CCN(C2=Nc3ccccc3Oc3ccc(Cl)cc32)CC1", "inhibition": "4.52% (inactive)"}
{"compound": "Cc1ccc(CN2CCN(CCCc3ccccc3)CC2CCO)cc1", "note": "(configuration not stated)", "inhibition": "7.85% (inactive)"}
